Laboratory results published in PubChem BioAssay AID493083 (Broad Institute, 2011).
About 95 (4%) of roughly 2,400 compounds were called active. About 3% were inconclusive and are not listed.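 How the source made its calls: active means compounds lowering signal whose fitted AC50 is at most ten times the top tested dose; inconclusive means flat fit with moderate inhibition, or poor curve fit; inactive means the rest.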 These entries were drawn from the full list. Entries with a potency or affinity are not part of this list.

Assay: GFP reporter loss versus dox-driven RFP – NIH3T3 R4 cells, cherry-pick, set 3, dose response (AID 493083);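 further: 0% = neutral control wells and -100% = didemnin B positive control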
Details: NIH3T3 R4 HSF-1 GFP reporter, heat shock, 48 h; series mostly up to 19.5 µM; activity change, negative = inhibition: at the top concentration

Activity change, negative = inhibition, inactive:
NS(=O)(=O)c1ccc(CCNC(=O)c2ccc(C#CC3(O)CCCCC3)cc2)cc1 -11%, COc1cccc(/C=N/NC(=O)c2cnccn2)c1 -11.7%, CC1CCN(CC(=O)c2cccs2)CC1 -0.687%, N/C(=N\OC(=O)Cc1ccccc1[N+](=O)[O-])c1cccnc1 -2.18%, Cc1ccc(S(=O)(=O)c2ccc(Oc3ccccc3)cc2)cc1 6.62%, COc1cc(NS(=O)(=O)c2ccc(C)cc2)c2ncccc2c1 152%, O=C(Cc1ccc(O)cc1)NC1CCCCCC1 2.64%, Fc1ccc(-c2nc3c(-c4ccc(Cl)cc4)cnn3cc2CCN2CCOCC2)cc1 6.99%, COc1ccc(-n2cc([N+](=O)[O-])c(=O)c3ccc(Cl)cc32)cc1 -4.31%, O=[N+]([O-])c1ccc(O)c(C=Nc2ccc3oc(Cc4ccc(Cl)cc4)nc3c2)c1 2.32%, CC(=O)c1ccc(OCC(O)CN2CCN(Cc3ccc4c(c3)OCO4)CC2)cc1 (configuration not stated) -11.3%, COc1ccc(C(=O)NC(=S)NNC(=O)c2ccco2)cc1 -5.87%, CNC(=S)N(CCc1c(C)[nH]c2ccc(C)cc12)Cc1cc(OC)c(OC)c(OC)c1 6.85%, CC1CCC2(CC1)N=C(N)Nc1nc3ccccc3n12 (configuration not stated) 22.7%, COc1ccc(C(=O)NNC(=O)c2ccccn2)cc1 1.89%, COc1ccc(OC)c(-c2cc(C(=O)N/N=C/c3cc(OC)c(OC)cc3OC)c3ccccc3n2)c1 6.57%, CC(C)Nc1nnc(Sc2ccc(Cl)cc2[N+](=O)[O-])s1 6.78%, Cc1ccc2nc(CSc3nc(C)ccc3C#N)[nH]c2c1 5.73%, CC(/C=C/c1ccc2c(c1)OCO2)=N/NC(=O)c1ccncc1 25.8%, COCCN(C(=S)Nc1c(C)cccc1C)C(C)c1cccnc1 (configuration not stated) -2.92%, COCCCn1c(-c2ccco2)nc2ccccc2c1=O -0.204%, N#Cc1c(N)n(-c2ccccc2N)c2nc3ccccc3nc12 -3.31%, COc1ccccc1C(=O)NCC(=O)N/N=C/c1ccc2c(c1)OCO2 3.39%, NS(=O)(=O)c1ccc(NC2=CC(=O)C(=O)c3ccccc32)cc1 -26%, CN(Cc1nc(-c2ccccc2)no1)C(=O)c1ccc2c(c1)OCO2 2.75%, COc1cccc(-c2c(NC(C)=O)n(C)c3ccccc3c2=O)c1 -3.87%, COc1ccc(NC(=O)c2cc(CN3C(=O)c4ccccc4C3=O)ccc2OC)cn1 3.72%, COc1ccc(/C=N/NC(=O)c2cc(-c3cccn3C)n[nH]2)cc1OC 1.97%, C=CCn1c(CCCNC(=O)C(C)(C)C)nc2ccccc21 5.13%, Cc1ccc(NC(=S)NC2CC3CCC(C2)N3Cc2ccco2)cc1C (configuration not stated) 2.77%, COc1ccc(N2CCN(C(=O)c3ccc(NS(=O)(=O)c4ccccc4)cc3)CC2)cc1 21.2%, COC(=O)c1cc2ccsc2n1Cc1nc(-c2ccc(Cl)cc2)oc1C 3.21%, COc1ccccc1/C=C/CN1CCC(Oc2cc(C(=O)NC3CC3)ccc2OC)CC1 7.7%, CC(NO)/C(=N\O)c1cccs1 (configuration not stated) 1.92%, COC(=O)C1=C(C(=O)OC)[C@@H]2N(C)c3ccccc3[C@@]23C[C@@H](C(=O)OC)N(C(=O)CC(C)C)C3=N1 0.888%, CCN1CCN(CCNC(=O)CCCCCn2c(=O)[nH]c3cc(C(=O)OC)ccc3c2=O)CC1 -7.53%, O=C(COC(=O)c1ccccc1SCC(=O)N1CCCC1)NC1CCS(=O)(=O)C1 (configuration not stated) 1.73%, Cc1ccc(S(=O)(=O)N2CCCC(C(=O)NCCc3ccc4c(c3)OCO4)C2)cc1 (configuration not stated) 13.8%, FC(F)Oc1ccc(NC(=S)NNc2ccnc3cc(Cl)ccc23)cc1 39.7%, CCc1ccc(C(=O)Cn2ncc(Cl)c(Cl)c2=O)cc1 -74.6%, Cc1ccc(-n2ncc(Br)c(Br)c2=O)cc1 -70.3%, CCCCCn1c(SCC(=O)CC(=O)OCC)nc2cc(C(=O)N3CCC(C(N)=O)CC3)ccc2c1=O -1.23%, CC(=O)Nc1cc[n+](C(C)C(=O)c2ccccc2)cc1 (configuration not stated) -10.5%, COc1cccc(-n2ccnc2SCC(=O)Nc2ccccc2F)c1 9.89%, O=C(CCc1ccccc1)Nc1cccc([N+](=O)[O-])c1 9.15%, O=C(NN=C1CCCCCCCCCCC1)c1ccccc1F 4.34%, COc1ccc(-n2nc(C(=O)NCC(=O)NCc3ccccc3OC)c3ccccc3c2=O)c(OC)c1 -1.43%, O=C(NC1CCCCC1)C(c1ccco1)N(C(=O)c1csnn1)c1ccc(Cl)cc1 (configuration not stated) 0.074%, CCC(C)NC(=O)C1(C)CCC(=O)N1Cc1ccccc1OC (configuration not stated) -0.568%, O=C(O)CSc1nc(-c2ccccc2)nc2c1oc1ccccc12 -7.46%, CNC(=O)c1ccsc1NC(=O)c1ccc(Cl)s1 -0.254%, Cc1ccc(OCC(=O)NCCNC(=O)c2ccco2)cc1C -0.642%, CCCCn1c(SCC(=O)NCc2ccco2)nc2c(sc3ccccc32)c1=O -2.75%, O=C(CCl)N1N=C(c2cccs2)CC1c1ccco1 (configuration not stated) 111%, COc1ccc(C2=NN(S(C)(=O)=O)C(c3cccs3)C2)cc1OC (configuration not stated) 0.996%, Cn1c(=O)c2ccccc2n(Cc2ccccc2Cl)c1=O 62.4%, COc1c([N+](=O)[O-])c(=O)oc2ccccc12 -1.45%, C/C(=N\NC(=O)c1nnn(-c2nonc2N)c1C(C)C)c1ccncc1 -3.27%, COc1ccc(/C=N/NC(=O)Nc2cccc3nsnc23)cc1OC 12.9%, COc1ccc(CNC(C)CCc2ccccc2)cc1 (configuration not stated) -3.43%, CCOc1ccc(NC(=O)CN(C)C(=O)c2ccc(N3CCCC3)c([N+](=O)[O-])c2)cc1OCC 4.14%, COc1cccc(N2CCN(C(=S)Nc3cc(C)cc(C)c3)CC2)c1 -4.49%, CC(CCCC(C)(C)O)NC(=O)c1ccc2oc(CCc3ccccc3)nc2c1 (configuration not stated) 1.71%, COc1ccc(NC(=O)CCc2nnc3ccc(N4CCC(C)CC4)nn23)cc1OC -0.697%, O=C(O)c1cccc(NC(=S)N/N=C/c2cccnc2)c1 -3.91%, CCc1cccc2c(C(=O)COC(=O)c3ccc([N+](=O)[O-])s3)c[nH]c12 4.77%, CNC(=S)N/N=C/c1ccc(-c2cccc(C(=O)O)c2)o1 -2.88%, CCOc1ccc(NC(=O)CCCNC(=O)Cn2cnc3sc(C)c(C)c3c2=O)cc1 -1.07%, CCC(=O)n1nc(-c2cccnc2)nc1NCc1cccs1 -3.19%, COc1ccc(N=Cc2c(O)ccc3ccccc23)cc1 69.2%, O=C1CCCN1CCC1CCN(C(=O)Nc2ccccc2)CC1 -0.501%, CC(C)CCNC(=O)c1ccc2c(SCC(=O)O)c3c(nc2c1)CCC3 -3.07%, COc1ccc(OC)c(NC(=O)C2CCCN(S(=O)(=O)c3c(C)nn(C)c3C)C2)c1 (configuration not stated) -0.401%, O=C(NCc1ccncc1)C(=O)Nc1nc(C23CC4CC(CC(C4)C2)C3)cs1 33.4%, Cc1cccc(C)c1NC(=O)c1cccnc1 -2.88%, COc1ccc(C)c2sc(NC(=O)C3=COCCO3)nc12 -4.67%, Cc1ccc(N2C(=O)N(CC(=O)NC(N)=O)C(=O)C2C)cc1 (configuration not stated) -1.14%, COc1cccc(Nc2ccc(C(=O)O)cc2N)c1 -0.631%, Cn1c(=O)c2c(ncn2CC(=O)Nc2cccc(S(=O)(=O)Nc3ccccc3F)c2)n(C)c1=O 8.04%, C/C(=N\NC(=O)c1c(C)nc2ccccn12)c1ccc(C(C)(C)C)cc1 8.05%, CCOC(=O)c1c(C)[nH]c(C)c1S(=O)(=O)NCCc1cccs1 3.28%, CCOC(=O)c1c(N2CCCCC2)c2ccccc2[nH]c1=O 2.34%, CC(C)(C)c1ccc(/C=N/N2C(=O)CSC2=S)cc1 -1.35%, O=C(NCCN1CCCCC1)Nc1ccccc1Cl -12.4%, NNC(=S)Nc1ccccc1Cl -2.15%, CC(C)C(=O)Nc1cccc(-c2nc3ncccc3o2)c1 -3.12%, CC(=O)Nc1nn(C)c2nc(C)cc(C)c12 -7.96%, Cc1cc(C)c(NC(=O)Nc2ccc3c(c2)OCO3)c(C)c1 10.5%, O=C(/C(=C(\[O-])c1ccccc1)[n+]1ccc2ccccc2c1)c1ccc([N+](=O)[O-])cc1 -3.91%, CCOC(=O)Cc1cnc(NC(=O)c2ccccc2)s1 14.6%, CCOC(=O)c1sc(NC(=O)Nc2ccccc2F)nc1C 2.48%, N#Cc1cccc(C#N)c1Oc1ccc(S(=O)(=O)Nc2ccc(Cl)cc2)cc1 27.6%, CCOC(=O)CCCNS(=O)(=O)c1c(C)ccc2nsnc12 -5.83%, COc1ccc(/C=C/C(=O)NC(=S)NCCc2ccc(OC)c(OC)c2)cc1 0.071%, COc1ccc(-n2c(C)c(C(C)=O)c(C(C)=O)c2C)cc1 -9.69%, O=C(O)C1CCC(=O)N(C2CCCCC2)C1c1ccccc1Cl (configuration not stated) -8.3%, O=C(CC1C(=O)NCCN1Cc1ccccc1F)NC1CCCCCC1 (configuration not stated) -11.2%, Cc1nn(-c2ccccc2Cl)c(Cl)c1/C=N/Nc1nc2ccccc2s1 8.96%, COc1ccccc1-c1nnc(SC2CCc3ccccc3NC2=O)s1 (configuration not stated) 16.7%, N#CCCn1nnc(-c2ccccc2F)n1 -4.93%, Cc1ccccc1OCC(=O)Nc1ccc2c(c1)C(=O)N(CCC(=O)O)C2=O -0.08%, O=[N+]([O-])c1ccc(Nc2ccc(F)cc2)cc1 0.888%, COc1nnc(-c2ccc(C(=O)N3C[C@@H]4C[C@H](C3)c3cccc(=O)n3C4)cc2)c2ccccc12 -9.99%, COc1ccc(S(=O)(=O)N2CCCC2)cc1C(C)C 3.89%, O=C(N1CCCCC1)N1CCN(S(=O)(=O)c2ccccc2)CC1 5.28%, CCN(C1CCS(=O)(=O)C1)S(=O)(=O)c1cccs1 (configuration not stated) -2.59%, Cc1ccnc(NC(=O)CS(=O)(=O)c2ccccc2)c1 0.818%, Cc1c(Cl)cccc1NC(=O)CS(=O)(=O)c1ccccc1 -2.14%, Cc1ccccc1OCCC(=O)OCC(=O)N1c2ccccc2NC(=O)C1(C)C -1.03%, Cc1c(-c2nc(-c3ccc(C(C)(C)C)cc3)no2)n(C)oc1=O 1.67%, O=C(NCc1ccncc1)c1ccc(Cl)c(S(=O)(=O)N2CCOCC2)c1 16.6%, CCOC(=O)c1cnc2ccc(C(=O)OC)cc2c1NCCCN1CCOCC1 -0.453%
